# Rows were chosen to be rich in hits. Some 4.6% of all compounds tested hit in one or more screens of this group.
# D1 potentiator – Potentiators of Human D1 Dopamine Receptor: qHTS; D(1A) dopamine receptor (Homo sapiens), P21728; HEK293 TREx D1 cells, calcium flux, dopamine EC20 potentiation; potentiation, % at 10 µM; 360,000 tested, 0.036% active; AID 504651, 2011; in the data active means potentiation above about 30%; further: 0% is about no effect
# D1 antagonist – Antagonist of Human D 1 Dopamine Receptor: qHTS. activity change, negative = inhibition, % at 10 µM. 360,000 tested, 3.2% active. D(1A) dopamine receptor (Homo sapiens), P21728. HEK293 TREx D1 cells, calcium flux, dopamine EC80; hits give low values; in the data active means activity change below about -30%; further: on the % scale 0 is the no-effect control and ±100 the full control effect
#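 HEK293 T-REx cells expressing inducible, force-coupled D1 receptor; no-wash Ca dye, 30–90 min RT. Cmpd → 180 s read at 1 Hz → EC80 DA → 180 s read.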
# TRHR enhancer – qHTS for Small Molecule Agonists and Allosteric Enhancers of Human TRH Receptor: Primary Screen for Enhancers | Thyrotropin-releasing hormone receptor (Homo sapiens), P34981 | TRHR cells, fluo-8 calcium fluorescence, EC20 TRH enhancement | enhancement, % at 2 µM | 360,000 tested, 0.66% active; in the data active means enhancement above about 30%; further: 0% is about no effect
# Target sequence (P34981 whole entry, looked up): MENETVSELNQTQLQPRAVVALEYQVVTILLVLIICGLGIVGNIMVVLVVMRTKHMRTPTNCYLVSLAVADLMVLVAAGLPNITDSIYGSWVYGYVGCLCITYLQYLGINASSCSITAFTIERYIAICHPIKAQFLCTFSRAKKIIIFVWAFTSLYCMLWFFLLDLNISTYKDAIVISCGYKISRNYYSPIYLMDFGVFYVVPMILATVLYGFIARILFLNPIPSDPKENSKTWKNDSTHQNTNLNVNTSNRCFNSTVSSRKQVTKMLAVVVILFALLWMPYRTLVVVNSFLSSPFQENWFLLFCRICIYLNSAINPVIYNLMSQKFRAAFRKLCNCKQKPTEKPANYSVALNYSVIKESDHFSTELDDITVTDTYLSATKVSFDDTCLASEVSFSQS
#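 Enhancer read-out: after compound pinning and an initial kinetic agonist-mode read, an EC20 of TRH (10 nM final) was injected and fluo-8 calcium signal (Ex 480/Em 530) followed at 1 s/cycle for 100 cycles in TRHR-expressing cells.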
# TRHR ag – qHTS for Small Molecule Agonists and Allosteric Enhancers of Human TRH Receptor: Primary Screen for Agonists; AID 493084, 2011; activation, % at 2 µM; 360,000 tested, 0.18% active; TRHR cells, calcium flux fluo-8, FDSS agonist mode; further: 0% is about no effect
#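 Read-out: compound-evoked intracellular calcium rise in TRHR cells, fluo-8 dye, kinetic FDSS fluorescence at 1 s/cycle following a 10-cycle baseline. Cells cultured overnight before dye loading (30 min–1.5 h, RT).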
# D1 agonist – Allosteric Agonists of the Human D1 Dopamine Receptor: qHTS; 360,000 tested, 1% active; D(1A) dopamine receptor (Homo sapiens), P21728; activation, % at 2 µM; HEK293 T-REx D1 cells, calcium flux, agonist mode; further: 0% is about no effect
#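 Tetracycline-induced HEK293 TREx D1 cells, force-coupled to calcium signalling, were dye-loaded with a no-wash calcium kit. Compound was pin-added after a 10 s baseline. Fluorescence was read kinetically at 1 cycle/s for 180 s, with calcium rises flagged as agonism.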
# Active calls of the source: *; . = no result given. Unless noted, no stated cut-off is given here; in the data, active means activation above about 30%; inactive means the rest.
SMILES,D1 potentiator,D1 antagonist,TRHR enhancer,TRHR ag,D1 agonist
N#Cc1cccc(Nc2ncnc3c2cnn3-c2cccc(Cl)c2)c1,-4,-49*,-4,0,1
Cc1cc(NC(=O)c2ccc3c(c2)N(Cc2cccc(Cl)c2)C(=O)c2ccccc2S3=O)ccc1Br (stereo not given),-3,6,2,1,6
O=c1oc2ccc3ccccc3c2cc1-c1nnc(Nc2ccccc2F)s1,-1,-9,5,3,8
CCOc1cc(/C=C2\SC(=S)N(C(C(=O)O)c3ccccc3)C2=O)ccc1O (stereo not given),1,4,2,-1,172*
O=C(COC(=O)c1cccc2c1C(=O)c1ccccc1C2=O)NC1CCCCC1,3,-78*,4,0,7
Clc1ccc(OCCCNCc2ccccc2)c2ccccc12,16,-2,2,1,31*
CCC1CCCCN1C(=O)c1cc(COc2ccc(-n3cncn3)cc2)on1 (stereo not given),-10,-34*,5,-1,17
C=CCN1C(=O)/C(=C\C=C2\N(C)c3ccccc3C2(C)C)SC1=S,-8,-1,1,25,85*
Cc1ccc2scc(N3CCN(c4ccc(F)cc4)CC3)c(=O)c2c1,-2,5,39*,0,2
CCN1CCCC1CNC(=O)c1ccc(CS(=O)(=O)c2ccccc2C)o1 (stereo not given),8,7,31*,0,0
c1ccc(-n2nnnc2SCCCSc2nc3ccccc3s2)cc1,-3,-9,34*,1,23
Cc1ccc(Sc2c(C(=O)Nc3ccc(F)cc3F)c(C(F)(F)F)nn2C)cc1,1,-23,-4,0,10
Cc1ccc(NC(=O)COC(=O)Cn2cnc3c2c(=O)n(C)c(=O)n3C)c(Cl)c1,-6,1,24,1,4
CCCCOc1ccc(C(=O)NCC(=O)NCCOc2ccc(C)cc2)cc1,0,19,32*,-1,2
O=C(NCc1ccncc1)Nc1cccc([N+](=O)[O-])c1,-4,-7,-3,1,8
C=CCC1NS(=O)(=O)OC(COC)C1C (stereo not given),7,3,0,0,1
COc1ccc(-c2noc(-c3ccc(NCc4ccc(C)cc4)c([N+](=O)[O-])c3)n2)cc1OC,1,-68*,-2,1,7
COc1ccc(-n2cc(C(=O)NCCc3ccc(C)cc3)c3ccccc3c2=O)cc1,-3,-39*,9,1,5
CC1CCC(NC(=O)C2(C)Cc3ccccc3C(=O)N2Cc2ccc(Cl)cc2)CC1 (stereo not given),-1,-52*,9,2,0
COc1ccc(S(=O)(=O)NCc2cccs2)cc1,-3,-32*,-5,-2,3
N#C/C(=C/c1ccc(O)c(O)c1)C(=O)NCc1ccc(Cl)cc1,.,-33*,8,-2,79*
CCc1ccc(NC(=O)N2CCN(c3nnc(C)c4c(C)n(-c5ccc(Cl)cc5)nc34)CC2)cc1,7,-8,-2,0,4
Cc1ccc(OCC(=O)NNC(=O)Cc2ccc(S(=O)(=O)N3CCOCC3)s2)cc1,-2,-49*,-7,0,2
CC1=C(C(=O)Nc2ccc(C)cc2C)C(c2ccc([N+](=O)[O-])cc2)n2ncc(C(=O)Nc3ccc(F)cc3)c2N1 (stereo not given),0,-1,-1,0,3
O=C(O)c1cc(NC(=O)c2ccccc2F)cc(NC(=O)c2ccccc2F)c1,-2,17,4,-3,5
SMILES,D1 potentiator,D1 antagonist,TRHR enhancer,TRHR ag,D1 agonist
COc1ccccc1CNS(=O)(=O)c1ccc2c(c1)CC(C)N2C(C)=O (stereo not given),-2,-8,-7,1,15
Cc1ccnc(OC(C(=O)O)C(OCc2ccccc2)(c2ccccc2)c2ccc(C(F)(F)F)cc2)n1 (stereo not given),-6,-2,0,0,0
CC(NC(=O)CNC(=O)c1ccccc1Br)c1cccs1 (stereo not given),-4,-23,8,0,4
CCOc1ccc(NC(=O)CN(Cc2ccccc2)S(=O)(=O)c2ccc3nc(C)sc3c2)cc1,-6,0,-2,1,1
CCn1c(C(=O)N2CCCC(C(=O)N3CCN(c4ccccc4)CC3)C2)cc2sccc21 (stereo not given),-2,-10,-4,0,0
O=c1c(N2CCN(c3cccc(Cl)c3)CC2)csc2ccc(Cl)cc12,-6,-19,-1,0,9
COc1cccc(N(CC(=O)Nc2cccc(C(C)=O)c2)S(C)(=O)=O)c1,-4,-6,1,0,5
COC(=O)c1ccc(C(=O)OC)c(NC(=O)CN(C)Cc2ccccc2)c1,-1,-9,31*,1,10
CCCCCC(=O)N1CC2(CC(c3cccc(NC(=O)CC(c4ccccc4)c4ccccc4)c3)=NO2)C[C@@H]1C(N)=O (stereo not given in full),-4,-47*,-3,1,9
CCCN(CCC)C(=O)c1nn(C)c2c1CSc1ccc(C)cc1-2,1,-16,-1,0,3
COc1ccc(Cl)c(N2CCN(CCCNC(=O)Nc3ccc(C)cc3)CC2)c1,-21,-60*,7,-1,29
CC(C)C[C@H]1CN=C(Nc2ccccc2)N1CCCC1CCCC1,-6,20,3,0,41*
CCOC(=O)C1CCN(S(=O)(=O)c2ccc(N3CCCCS3(=O)=O)cc2)CC1,1,-25,2,0,6
CCOC(=O)/C(C#N)=C/c1cc(C)n(-c2ccc(C)cc2)c1C,-30,-75*,0,1,2
CS(=O)(=O)c1ccc2nc(NC(=O)c3ccc(=O)[nH]c3)sc2c1,0,-6,3,-1,2
OCCNCC(O)Cn1c2ccccc2c2ccccc21 (stereo not given),-3,4,3,0,3
Cc1cccc(N(C)S(=O)(=O)c2nnc(NC(=O)C(C)Oc3ccccc3)s2)c1 (stereo not given),-1,7,-1,0,6
Cc1c(Cl)cccc1NC(=O)C(=O)NCCc1csc(-c2ccc(C(F)(F)F)cc2)n1,5,12,3,1,4
COc1cccc(CNC(=O)c2c(C)nn(-c3ccc(F)cc3)c2-n2cccc2)c1,-2,-5,-2,0,2
CCOC(=O)[C@H]1[C@H]2COc3ccc(C)cc3[C@@H]2N2C(=O)c3cc(F)ccc3NC(=O)[C@@]12C,-6,-24,6,0,-2
Cc1cccc(C)c1NC(=O)Cn1c(=O)n(Cc2ccccc2)c(=O)c2c(C)c(C(=O)N(C)C)sc21,0,-5,7,-1,3
CCCCC(CC)C(=O)NCCc1ccc(S(N)(=O)=O)cc1 (stereo not given),-3,-4,12,-1,1
Cc1cccc(N2CCN(C(=O)CCn3c(=O)[nH]c4ccsc4c3=O)CC2C)c1 (stereo not given),-6,-13,32*,-2,-4
CCCn1c(=O)n(CC(=O)NCC2CCCO2)c(=O)c2c3c(sc21)COC(C)(C)C3 (stereo not given),0,-9,3,0,1
Cc1ccnc(NS(=O)(=O)c2ccc(NC(=O)C3CC=CCC3C(=O)O)cc2)n1 (stereo not given),1,-89*,1,0,2
Cc1ccc(C(=O)Nc2ccccc2C(=O)OCc2cc(=O)n3nc(C4CC4)sc3n2)cc1,0,-6,1,0,0
